Most compounds without a hit are left out; they make up all but 2.8% or so of the library.
TGFb SMAD3 inh: blocks TGF-b signaling. Potency, µM (series often up to 46.1 µM), inactives show at the highest dose activity, negative = inhibition, hits mostly inhibitors. HepG2 CAGA-GFP TGF-b/SMAD3 reporter, GFP fluorescence, 18 h; TGF-beta stimulated, 500 pg/mL final. 410,000 compounds, 1.2% hits; further: potency means the concentration at half of the fitted maximal effect; on the % scale 0 is the no-effect control and ±100 the full control effect; nearly all actives have a fitted effect of over 65% in size
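Read-out: total well GFP (ex488/em500-530) summed from mean per-cell fluorescence. Cells: HEPG2 CAGA-GFP, 1% FBS DMEM, 18 h at 37 degrees C with 500 pg/mL final TGF-beta. Unstimulated wells served as the full-inhibition control; stimulated DMSO wells = 0%.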
ATXN2 expr inh: ATXN2 expression inhibition. HEK-293 ATXN2-luciferase reporter, luminescence, 24 h. 360,000 compounds, 0.72% hits. Potency, µM (titrated, usually from 57 µM), inactives show at the top dose activity change, negative = inhibition, hits mostly inhibitors. AID 1745845; further: potency means the concentration at half of the fitted maximal effect; on the % scale 0 is the no-effect control and ±100 the full control effect; nearly all actives have a fitted effect of over 55% in size
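qHTS (up to 57 uM final) was run with 24 h compound exposure of reporter cells at 37 °C. Each well was multiplexed: SteadyGlo luminescence measured ATXN2-luciferase expression after a fluorogenic Gly-Phe-AFC viability readout (25 uM final).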
CtBP-E1A inh: CtBP/E1A binding inhibition; AlphaScreen GST-E1A/His-CtBP binding, 1536-well; stronger effect = lower value; activity change, % (test concentration not listed); AID 651724; 340,000 compounds, 0.49% hits; in the data active means activity change below about -65%; inconclusive means mostly about -30% to -63%; further: on the % scale 0 is the no-effect control and ±100 the full control effect
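In 5 uL wells, 23 nL compound meets equimolar GST-E1A and His-CtBP (5X stock 125 nM each) for 2 h, 37 °C. Beads (5X, 50 ug/mL) then 1 h, 37 °C, dark.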
S2 tox: viability counter-screen for ATXN expression inhibitors; S2 cells (HEK-293 line with an ATXN2-luciferase reporter) viability, CellTiter-Fluor protease fluorescence, 24 h; Potency, µM (series often up to 56.7 µM), hits mostly cytotoxic; 400,000 compounds, 0.49% hits; AID 651635; further: potency means the concentration at half of the fitted maximal effect; nearly all actives have a fitted effect of over 40% in size
Six1-Eya2 blk: inhibitors of human Six1/Eya2 interaction. Q15475+O00167. AlphaScreen GST-Six1/His-Eya2 binding, biochemical; stronger effect = lower value. activity change, % (no concentration beside the values). 360,000 compounds, 0.56% hits; in the data active means activity change below about -65%; inconclusive means mostly about -30% to -63%; further: on the % scale 0 is the no-effect control and ±100 the full control effect
Target sequence (O00167 whole entry, looked up): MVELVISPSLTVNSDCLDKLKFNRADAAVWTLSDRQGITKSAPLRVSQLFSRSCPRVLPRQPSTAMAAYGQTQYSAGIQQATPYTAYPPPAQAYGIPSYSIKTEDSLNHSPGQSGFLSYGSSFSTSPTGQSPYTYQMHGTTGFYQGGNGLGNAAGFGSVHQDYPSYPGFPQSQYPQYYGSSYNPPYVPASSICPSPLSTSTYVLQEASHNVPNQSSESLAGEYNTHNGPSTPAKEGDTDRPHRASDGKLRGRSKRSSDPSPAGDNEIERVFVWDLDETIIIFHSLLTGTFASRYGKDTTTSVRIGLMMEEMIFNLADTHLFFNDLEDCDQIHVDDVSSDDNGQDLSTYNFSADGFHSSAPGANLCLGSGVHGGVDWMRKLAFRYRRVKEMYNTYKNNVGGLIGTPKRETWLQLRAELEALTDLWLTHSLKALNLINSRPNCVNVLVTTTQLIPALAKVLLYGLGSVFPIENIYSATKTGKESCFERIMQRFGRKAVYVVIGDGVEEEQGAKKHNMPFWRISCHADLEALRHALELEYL
Target sequence (Q15475 whole entry, looked up): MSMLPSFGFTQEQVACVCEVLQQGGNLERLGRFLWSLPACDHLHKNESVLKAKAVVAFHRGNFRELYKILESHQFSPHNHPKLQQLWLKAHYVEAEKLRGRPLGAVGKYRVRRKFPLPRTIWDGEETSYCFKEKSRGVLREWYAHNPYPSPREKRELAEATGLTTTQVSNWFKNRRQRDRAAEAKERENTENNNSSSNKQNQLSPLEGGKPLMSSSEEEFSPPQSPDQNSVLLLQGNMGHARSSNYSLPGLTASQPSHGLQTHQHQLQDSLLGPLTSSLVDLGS
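Compounds are tested against tagged Six1 and Eya2 proteins bridged by glutathione donor and nickel acceptor beads; after a one-hour incubation at 37 °C without light, AlphaScreen emission is recorded.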
HepG2 tox-1: HepG2 cytotoxicity, counter-screen for TGF-b inhibitors; HepG2 CAGA-GFP viability, ATP luminescence, 18 h; Potency, µM (series often up to 46.1 µM), for inactives: at the highest dose activity change, negative = cytotoxicity, most hits filed as cytotoxic; 410,000 compounds, 0.76% hits; further: potency means the concentration at half of the fitted maximal effect
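CellTiter-Glo luminescence gave cytotoxicity after 18 hours at 37 degrees C. The cells were HepG2 CAGA-GFP in 1% FBS DMEM, stimulated with 500 pg/mL TGF-beta after compound addition. %Activity was normalised to no-cell wells (complete cell-killing) and DMSO (no toxicity), and curves were fitted and classified.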
TGFb CAGA inh: confirmation of TGF-b signaling inhibitors in HepG2 reporter cells | 1,600 compounds, 63% hits | Potency, µM (doses to about 46.1 µM), for inactives: at the top dose activity, negative = inhibition, actives largely listed as inhibitors | shares compounds with TGFb SMAD3 inh | HepG2 CAGA-GFP TGF-b reporter, GFP fluorescence, 18 h; cells stimulated with TGF-beta, 500 pg/mL; further: potency means the concentration at half of the fitted maximal effect; on the % scale 0 is the no-effect control and ±100 the full control effect; nearly all actives have a fitted effect of over 65% in size
HepG2 tox-2: HepG2 cytotoxicity, TGF-b inhibitor counterscreen. shares compounds with TGFb SMAD3 inh. HepG2 CAGA-GFP viability, ATP luminescence, 18 h; cells stimulated with TGF-beta, 500 pg/mL. Potency, µM (highest dose often 46.1 µM), inactives show at the top dose activity, negative = cytotoxicity, actives largely listed as inhibitors. 1,600 compounds, 27% hits; further: potency means the concentration at half of the fitted maximal effect; on the % scale 0 is the no-effect control and ±100 the full control effect; nearly all actives have a fitted effect of over 70% in size
TGFb CCL64 inh: blocks TGF-b signaling in CCL64 reporter cells; shares compounds with TGFb SMAD3 inh; 1,600 compounds, 41% hits; CCL64 CAGA-GFP reporter, TGF-b stimulated, GFP fluorescence, 18 h; Potency, µM (series often up to 46.1 µM), without a hit: top-dose activity, negative = inhibition, hits mostly inhibitors; AID 720536; further: potency means the concentration at half of the fitted maximal effect; nearly all actives have a fitted effect of over 65% in size
TGFb COP inh: validation of TGF-b inhibitors in HepG2 COP promoter reporter; shares compounds with TGFb SMAD3 inh; HepG2 COP-GFP TGF-b reporter, GFP fluorescence, 18 h; cells stimulated by added recombinant TGF-beta; Potency, µM (doses to about 46.1 µM), inactives show at the highest dose activity, negative = inhibition, usual class: inhibitors; 1,600 compounds, 3% hits; further: potency means the concentration at half of the fitted maximal effect; nearly all actives have a fitted effect of over 70% in size
Numbers without * were called inactive; i = inactive; ? = inconclusive; · = not tested or not shown; [ ] = another dose, or the depositor's remark. Unless noted, the call rests on the fitted dose curve; in most records, active means well fitted curve in the direction sought with a large enough effect; inconclusive means small, poorly fitted or top-dose-only effect, or another doubt; inactive means no such curve, though single readings can be large; an effect the other way counts as inactive or inconclusive.

SMILES	TGFb SMAD3 inh	ATXN2 expr inh	CtBP-E1A inh	S2 tox	Six1-Eya2 blk	HepG2 tox-1	TGFb CAGA inh	HepG2 tox-2	TGFb CCL64 inh	TGFb COP inh
Cc1c(/C=N\NC(=O)C2COc3ccccc3O2)c2ccccc2n1C (stereo not drawn)	8.9µM*	14%	-8	?	-22	-2%	5.8µM*	-13%	6.5µM*	-5%
O=C(CSc1n[nH]c(-c2ccncc2)n1)Nc1ccccn1	11µM*	-13%	0	i	13	0%	16µM*	-1%	?	-15%
COc1cc(=O)n2c(c1C(=O)NCc1ccco1)CCN(C(=O)c1c(F)ccc(F)c1F)CC2	·	·	·	i	·	·	·	·	·	·
CNC(=S)N/N=C/C1=CCC2CC1C2(C)C (stereo not drawn)	1.1µM*	0%	3	i	3	-14%	?	-8%	?	-10%
CC(C)C[C@H]1CNC(=S)N1CC1CCCN1C[C@H](Cc1ccccc1)N1C[C@H](Cc2ccc(O)cc2)N(CC2CCCCC2)C1=S (stereo partly drawn)	8.9µM*	-17%	-5	i	-2	-7%	6.5µM*	-20%	21µM*	29%
CCN1CCN(c2ccc(S(=O)(=O)N3CCCCC3)cc2NC(=O)c2ccc([N+](=O)[O-])o2)CC1	7.9µM*	?	-8	·	-24	-106%	10µM*	21µM*	16µM*	?
O=C(CCCN1C(=O)/C(=C/c2cccc(Br)c2)SC1=S)Nc1cccnc1	?	?	-8	?	-21	-3%	·	·	·	·
COc1cccc(CNC(=O)Cn2nc(C)c3c(C)n(-c4ccc(C)cc4)nc3c2=O)c1OC	-1%	-6%	4	i	-2	-2%	·	·	·	·
Cc1ccc(Nc2nc(-c3cccnc3)nc3ccccc23)cc1	?	?	-25	?	?	20µM*	?	?	?	36%
O=C(NCC(c1ccco1)N1CCCCC1)c1ccc(COc2ccc(Cl)cc2)cc1 (stereo not drawn)	13µM*	?	6	?	-9	-25%	16µM*	?	16µM*	73%
OC[C@H]1O[C@H](O[C@]2(CCl)O[C@H](CCl)[C@@H](O)[C@@H]2O)[C@H](O)[C@@H](O)[C@H]1Cl	·	8%	·	i	·	·	·	·	·	·
CC1(C)S[C@@H]2[C@H](NC(=O)C(C(=O)Oc3ccc4c(c3)CCC4)c3ccccc3)C(=O)N2[C@H]1C(=O)O (stereo partly drawn)	·	·	·	i	·	·	·	·	·	·
C=C1[C@@H](O)CN(Cc2ccc(OC)cc2)S1(=O)=O	?	·	·	·	·	-63%	·	·	·	·
Cc1cccc(N(C)S(=O)(=O)c2ccc(-c3cnc(C4CC4)o3)cc2)c1	7.9µM*	·	·	?	6	-2%	4.6µM*	?	6.5µM*	30%
Cc1ccc(CNC(=O)c2cc3c(C)nc4ccccc4c3o2)cc1	?	?	?	?	-15	-15%	18µM*	-25%	-8%	24%
C=CC(=O)Nc1cccc(Oc2ccnc(Nc3ccc(N4CCN(C)CC4)cc3)n2)c1	13µM*	0%	-11	?	-20	-10%	15µM*	23µM*	12µM*	22%
O=C(/C=C/[C@H]1O[C@@H](n2ccc(=O)[nH]c2=O)[C@H](O)[C@@H]1O)N1CCN(Cc2ccc(F)cc2)CC1	3%	8%	1	i	4	2%	·	·	·	·
CCn1c(C(=O)NCCc2ccc(S(N)(=O)=O)cc2)cc2sc(Cl)cc21	?	-21%	·	i	·	-49%	·	·	·	·
Cc1cccc(CSc2cccc3cccnc23)c1	?	?	-92*	?	-90*	2%	·	·	·	·
O=C(NNC(=O)c1ccccc1Cl)c1cccs1	-5%	33%	0	i	1	1%	·	·	·	·
CC(C)C[C@H]1CNC(=S)N1C[C@H]1CCCN1C[C@H](CC(C)C)N1C[C@H](Cc2ccc(O)cc2)N(CC2CCCCCC2)C1=S	6.3µM*	?	-7	22µM*	-13	11µM*	?	?	?	91%
Cc1ccccc1NC1=NCC(c2ccc([N+](=O)[O-])cc2)S1 (stereo not drawn)	4.5µM*	-36%	-2	?	-5	0%	13µM*	?	8.2µM*	65%
COc1ccc(CNCCC(c2ccc(C)cc2)c2ccco2)cc1 (stereo not drawn)	·	·	·	·	·	-93%	·	·	·	·
C[C@]12CCC(=O)C=C1[C@@H]1CC1[C@H]1[C@H]3[C@@H]4C[C@H]4[C@@]4(CCC(=O)O4)[C@@]3(C)CC[C@H]12 (stereo partly drawn)	·	-17%	·	·	·	·	·	·	·	·
FC(F)(F)c1ccccc1Cc1c(-c2ccccc2)nc2ccc(Cl)cn12	16µM*	40%	-10	i	5	-23%	?	-16%	-1%	7%
Cc1ncc2c(c1CNC(=O)c1cncs1)CCN(C(=O)c1ccc(-c3ccccc3)cc1)C2	·	·	·	i	·	·	·	·	·	·
c1ccc2sc(C3CCN(Cc4nnnn4Cc4ccc5c(c4)OCO5)CC3)nc2c1	14µM*	-19%	-3	i	-12	-29%	?	-21%	27%	-5%
CCOc1ccc(N2CC(c3nc4ccccc4n3Cc3ccccc3F)CC2=O)cc1 (stereo not drawn)	?	14%	·	i	·	-69%	·	·	·	·
COc1ccccc1NS(=O)(=O)c1cc(NC(=O)Nc2ccccc2)ccc1N1CCCCC1	11µM*	10%	-20	i	-6	-5%	7.3µM*	-17%	?	-2%

Bioassay records deposited in PubChem BioAssay by National Center for Advancing Translational Sciences (NCATS).
